In the supplement of paper PMC10849652:
Of roughly 7,900 targets only a part is listed; those with a hit were picked by preference. About 0.6% of all pairs of compound and target were hits.

compound: CN1CCN(CCOc2cc(OC3CCOCC3)c3c(Nc4c(Cl)ccc5c4OCO5)ncnc3c2)CC1 [saracatinib]; experiment: log2 fold change, soluble protein after heating vs DMSO (PISA); higher = thermal stabilisation; K562 cells, 10 uM, 30 min; active = over 0.2 and 3.5 SD of the protein, either way, in both replicates (recomputed)
Outline: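 K562 cells (2×10^6 cells/mL) were treated with 10 μM compound for 30 min, and aliquots were heated for 3 min over 48°C-58°C. Pooled aliquots were extracted in PBS with 0.5% NP-40 at 4°C, and the supernatant after 21,000xg for 90 min was measured by TMTpro 16plex LC-MS/MS with channel sums equalised. Reported thermal stability, relative to control samples and from duplicates, is a log2 fold change.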

Chain of UniProt Q9BWG4 (Q9BWG4 whole entry, looked up): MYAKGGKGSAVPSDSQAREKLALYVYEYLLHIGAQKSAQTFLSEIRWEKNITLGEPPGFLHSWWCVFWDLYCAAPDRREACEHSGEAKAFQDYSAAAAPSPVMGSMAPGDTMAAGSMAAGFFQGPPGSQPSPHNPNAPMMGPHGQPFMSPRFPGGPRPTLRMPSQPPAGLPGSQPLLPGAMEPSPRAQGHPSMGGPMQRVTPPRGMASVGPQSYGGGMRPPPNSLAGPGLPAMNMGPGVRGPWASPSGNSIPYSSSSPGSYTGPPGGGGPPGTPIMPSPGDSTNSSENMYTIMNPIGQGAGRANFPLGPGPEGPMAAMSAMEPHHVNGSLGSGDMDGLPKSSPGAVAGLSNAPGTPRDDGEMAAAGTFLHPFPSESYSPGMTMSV
Chain of UniProt P51532 (P51532 whole entry, looked up): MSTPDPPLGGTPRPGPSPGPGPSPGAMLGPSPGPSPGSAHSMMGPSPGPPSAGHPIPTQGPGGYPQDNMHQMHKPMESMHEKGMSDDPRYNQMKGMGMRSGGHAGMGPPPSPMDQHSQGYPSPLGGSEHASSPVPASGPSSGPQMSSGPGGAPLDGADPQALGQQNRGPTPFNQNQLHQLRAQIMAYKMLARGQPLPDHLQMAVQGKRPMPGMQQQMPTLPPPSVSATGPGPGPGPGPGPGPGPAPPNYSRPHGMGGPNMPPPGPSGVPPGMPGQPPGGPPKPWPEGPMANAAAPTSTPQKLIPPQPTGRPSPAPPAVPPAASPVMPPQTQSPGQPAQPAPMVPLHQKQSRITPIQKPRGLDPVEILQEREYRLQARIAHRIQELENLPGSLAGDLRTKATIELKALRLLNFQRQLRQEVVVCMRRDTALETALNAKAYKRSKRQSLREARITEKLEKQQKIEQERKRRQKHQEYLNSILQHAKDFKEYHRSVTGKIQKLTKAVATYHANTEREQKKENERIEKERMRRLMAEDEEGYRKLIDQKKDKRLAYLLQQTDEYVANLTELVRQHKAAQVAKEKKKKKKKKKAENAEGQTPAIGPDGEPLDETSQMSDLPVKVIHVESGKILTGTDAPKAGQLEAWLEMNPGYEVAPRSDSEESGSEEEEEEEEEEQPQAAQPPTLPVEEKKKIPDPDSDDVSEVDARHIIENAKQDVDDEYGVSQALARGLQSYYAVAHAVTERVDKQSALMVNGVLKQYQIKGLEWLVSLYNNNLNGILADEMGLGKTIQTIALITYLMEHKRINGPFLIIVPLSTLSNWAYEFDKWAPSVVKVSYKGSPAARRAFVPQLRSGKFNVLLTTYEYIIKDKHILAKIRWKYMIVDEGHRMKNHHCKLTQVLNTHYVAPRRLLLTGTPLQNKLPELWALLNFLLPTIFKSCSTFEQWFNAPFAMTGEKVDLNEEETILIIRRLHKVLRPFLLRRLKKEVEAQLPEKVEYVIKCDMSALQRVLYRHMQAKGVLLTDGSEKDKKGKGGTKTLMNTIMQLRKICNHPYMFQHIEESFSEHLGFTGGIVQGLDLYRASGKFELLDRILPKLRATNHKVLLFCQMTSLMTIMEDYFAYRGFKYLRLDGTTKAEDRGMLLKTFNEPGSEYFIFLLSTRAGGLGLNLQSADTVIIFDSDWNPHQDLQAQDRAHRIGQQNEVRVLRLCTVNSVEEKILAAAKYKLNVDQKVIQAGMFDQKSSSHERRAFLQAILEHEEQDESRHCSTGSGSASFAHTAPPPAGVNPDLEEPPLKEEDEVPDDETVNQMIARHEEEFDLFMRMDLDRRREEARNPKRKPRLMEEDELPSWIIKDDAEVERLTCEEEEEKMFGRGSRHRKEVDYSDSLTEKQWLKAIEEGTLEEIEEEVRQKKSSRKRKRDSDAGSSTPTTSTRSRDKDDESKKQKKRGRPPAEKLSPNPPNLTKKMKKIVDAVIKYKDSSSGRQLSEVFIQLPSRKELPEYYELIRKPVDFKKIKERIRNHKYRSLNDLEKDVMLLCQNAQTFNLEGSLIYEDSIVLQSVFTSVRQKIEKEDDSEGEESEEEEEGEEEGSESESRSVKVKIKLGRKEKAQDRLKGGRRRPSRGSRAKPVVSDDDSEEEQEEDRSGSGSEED
Chain of UniProt Q9UHD2 (Q9UHD2 whole entry, looked up): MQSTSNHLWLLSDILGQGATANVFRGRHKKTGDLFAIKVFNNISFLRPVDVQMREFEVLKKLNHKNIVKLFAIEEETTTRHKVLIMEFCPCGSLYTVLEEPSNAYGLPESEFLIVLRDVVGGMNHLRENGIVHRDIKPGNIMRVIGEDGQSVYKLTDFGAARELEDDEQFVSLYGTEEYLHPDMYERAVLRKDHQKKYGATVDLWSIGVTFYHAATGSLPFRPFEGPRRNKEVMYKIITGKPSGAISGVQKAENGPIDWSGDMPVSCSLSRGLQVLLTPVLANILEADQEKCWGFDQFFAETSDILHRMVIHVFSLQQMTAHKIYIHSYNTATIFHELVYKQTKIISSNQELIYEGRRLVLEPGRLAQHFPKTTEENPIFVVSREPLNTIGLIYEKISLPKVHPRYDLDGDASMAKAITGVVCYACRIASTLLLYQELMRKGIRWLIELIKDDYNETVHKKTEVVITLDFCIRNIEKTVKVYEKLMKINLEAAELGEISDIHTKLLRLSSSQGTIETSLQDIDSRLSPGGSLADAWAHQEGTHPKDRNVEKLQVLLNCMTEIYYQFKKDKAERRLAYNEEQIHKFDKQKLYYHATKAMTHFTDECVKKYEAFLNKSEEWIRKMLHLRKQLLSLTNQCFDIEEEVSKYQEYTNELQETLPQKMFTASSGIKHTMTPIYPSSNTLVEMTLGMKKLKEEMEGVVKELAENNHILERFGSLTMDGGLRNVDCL
Chain of UniProt Q13242 (Q13242 whole entry, looked up): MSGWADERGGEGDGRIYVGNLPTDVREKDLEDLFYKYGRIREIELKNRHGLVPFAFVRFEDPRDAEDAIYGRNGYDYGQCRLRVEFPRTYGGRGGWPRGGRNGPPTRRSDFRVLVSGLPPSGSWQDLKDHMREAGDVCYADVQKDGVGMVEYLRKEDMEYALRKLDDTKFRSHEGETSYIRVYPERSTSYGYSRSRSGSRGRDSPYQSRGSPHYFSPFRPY
Chain of UniProt Q9NXE4 (Q9NXE4 whole entry, looked up): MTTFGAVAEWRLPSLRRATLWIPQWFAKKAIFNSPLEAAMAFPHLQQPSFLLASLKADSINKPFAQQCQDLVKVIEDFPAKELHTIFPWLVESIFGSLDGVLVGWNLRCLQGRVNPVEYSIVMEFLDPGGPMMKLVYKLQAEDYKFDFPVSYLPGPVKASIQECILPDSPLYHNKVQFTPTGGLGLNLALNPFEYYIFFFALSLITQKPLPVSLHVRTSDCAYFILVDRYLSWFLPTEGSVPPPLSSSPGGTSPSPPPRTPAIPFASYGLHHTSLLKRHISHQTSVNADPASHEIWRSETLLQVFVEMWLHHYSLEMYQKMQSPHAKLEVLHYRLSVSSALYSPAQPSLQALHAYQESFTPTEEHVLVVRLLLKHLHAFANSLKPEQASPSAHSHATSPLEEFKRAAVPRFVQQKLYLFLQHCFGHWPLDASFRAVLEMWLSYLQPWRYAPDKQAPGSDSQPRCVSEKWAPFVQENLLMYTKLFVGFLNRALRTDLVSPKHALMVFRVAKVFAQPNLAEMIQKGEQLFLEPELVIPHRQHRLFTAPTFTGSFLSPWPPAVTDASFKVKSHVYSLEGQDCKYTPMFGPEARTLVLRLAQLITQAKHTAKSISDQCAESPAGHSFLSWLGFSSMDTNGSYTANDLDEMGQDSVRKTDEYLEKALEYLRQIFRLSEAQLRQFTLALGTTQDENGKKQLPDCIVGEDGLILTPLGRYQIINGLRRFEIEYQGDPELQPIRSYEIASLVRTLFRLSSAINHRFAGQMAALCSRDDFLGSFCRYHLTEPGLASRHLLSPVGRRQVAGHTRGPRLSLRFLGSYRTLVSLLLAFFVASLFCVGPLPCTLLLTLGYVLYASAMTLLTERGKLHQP
Chain of UniProt Q5JUR7 (Q5JUR7 whole entry, looked up): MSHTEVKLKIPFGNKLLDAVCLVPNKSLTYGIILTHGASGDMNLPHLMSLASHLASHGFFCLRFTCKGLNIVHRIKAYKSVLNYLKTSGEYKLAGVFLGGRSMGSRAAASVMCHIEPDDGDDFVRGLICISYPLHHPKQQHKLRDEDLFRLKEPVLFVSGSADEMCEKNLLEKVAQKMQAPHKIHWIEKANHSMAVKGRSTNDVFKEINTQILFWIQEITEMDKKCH
Chain of UniProt Q92581 (Q92581 whole entry, looked up): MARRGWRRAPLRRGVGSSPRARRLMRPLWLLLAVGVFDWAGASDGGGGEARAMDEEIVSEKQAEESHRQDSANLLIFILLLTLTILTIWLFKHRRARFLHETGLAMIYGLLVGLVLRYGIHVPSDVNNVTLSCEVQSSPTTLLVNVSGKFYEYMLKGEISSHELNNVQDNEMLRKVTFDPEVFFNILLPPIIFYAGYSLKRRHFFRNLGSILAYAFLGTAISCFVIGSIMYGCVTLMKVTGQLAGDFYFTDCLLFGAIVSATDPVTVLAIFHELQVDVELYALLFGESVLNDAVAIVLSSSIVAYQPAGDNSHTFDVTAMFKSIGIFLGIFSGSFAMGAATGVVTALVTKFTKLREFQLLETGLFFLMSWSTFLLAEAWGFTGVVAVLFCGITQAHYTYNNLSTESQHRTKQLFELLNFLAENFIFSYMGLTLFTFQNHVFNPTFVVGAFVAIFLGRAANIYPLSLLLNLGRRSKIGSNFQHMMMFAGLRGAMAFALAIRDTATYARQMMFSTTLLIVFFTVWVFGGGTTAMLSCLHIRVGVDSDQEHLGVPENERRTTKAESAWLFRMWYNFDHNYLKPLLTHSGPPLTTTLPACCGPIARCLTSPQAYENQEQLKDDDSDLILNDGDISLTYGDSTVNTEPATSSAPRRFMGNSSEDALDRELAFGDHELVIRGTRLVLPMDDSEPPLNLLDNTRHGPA

Target	log2 fold change
SNX2 isoform 2 (UniProt O60749)	-0.002 (inactive)
SSBP4 (UniProt Q9BWG4)	0.409 (active)
TK1 (UniProt K7ERV3)	0.037 (inactive)
TBK1 (UniProt Q9UHD2)	-0.026 (inactive)
SLC8B1 (UniProt Q6J4K2)	0.036 (inactive)
TBP (UniProt P20226)	0.316 (inactive)
SP2 (UniProt Q02086)	0.09 (inactive)
SLC9A6 isoform 3 (UniProt Q92581)	0.128 (inactive)
TEX30 (UniProt Q5JUR7)	-0.065 (inactive)
SMPD4 isoform 2 (UniProt Q9NXE4)	0.028 (inactive)
SMARCA4 (UniProt P51532)	-0.303 (inactive)
TM7SF2 (UniProt O76062)	0.069 (inactive)
SREBF1 isoform 4 (UniProt P36956)	0.077 (inactive)
SRSF9 (UniProt Q13242)	0.022 (inactive)
SSB (UniProt E7ERC4)	-0.05 (inactive)
THAP9 (UniProt Q9H5L6)	0.039 (inactive)
TC2N (UniProt Q8N9U0)	-0.215 (inactive)
SNRK (UniProt Q9NRH2)	-0.092 (inactive)
SYK (UniProt P43405)	-0.151 (inactive)
